PubChem BioAssay (NCATS)
Records with an inconclusive call do not appear. Active and inactive are the calls of the source. The call rests on the fitted dose curve; in most records, active means well fitted curve in the direction sought with a large enough effect; inconclusive means small, poorly fitted or top-dose-only effect, or another doubt; inactive means no such curve, though single readings can be large; an effect the other way counts as inactive or inconclusive.

Legend:
[1] = OV-KATE Cancer Cell Toxicity qHTS against the NCATS CANVASS Library (AID 1347345)
Description: (§1) Natural products and their derivatives continue to be wellsprings of nascent therapeutic potential. However, many laboratories have limited resources for biological evaluation, leaving their previously isolated or synthesized compounds largely or completely untested. To address this issue, the Canvass library of natural products was assembled (https://tripod.nih.gov/canvass), in collaboration with academic and industry researchers, for quantitative high-throughput screening (qHTS) across a diverse set of cell-based and biochemical assays. The pure (>85% purity by liquid chromatography/mass spectrometry [LC/MS]) Canvass library of 346 natural products were submitted by 45 academic laboratories and companies around the world. […] The library was formatted into 1536-well plates and evaluated in 50 qHTS (in an 11-pnt concentration series) bioassays with broad scope of disease-relevant mechanisms. The resulting data set from 50 different assays was then systematically analyzed to identify overall trends and specific natural products with interesting biological activities. […]
Cancer Cell Toxicity protocol for cell lines COV-362, OV-KATE, OV-SAHO, UWB1.289, UWB1.289-WTBRCA1, HEK-293, HPAF-II, Panc-1005, SW1088, or U-118MG. […] Luminescence signal was acquired via the ViewLux plate reader (PerkinElmer) using a clear filter, 2 second exposure and 2x binning settings.

[2] = HPAF-II Cancer Cell Toxicity qHTS against the NCATS CANVASS Library (AID 1347346); further: nearly all actives have a fitted effect of over 55% in size
Outline: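 Cytotoxicity in HPAF-II pancreatic cancer cells: 72 h treatment across 11 concentrations, ATP-based CellTiter-Glo luminescence endpoint.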

[3] = UWB1.289 Cancer Cell Toxicity qHTS against the NCATS CANVASS Library (AID 1347347); further: nearly all actives have a fitted effect of over 60% in size
Outline: (§2)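 Viability was assessed by adding CellTiter-Glo reagent to treated cultures and reading luminescence after 15min at room temperature. Treatment lasted 72 h at 37 degrees C/5% CO2, using an 11-point series on 1000 cells/well.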

[4] = OV-SAHO Cancer Cell Toxicity qHTS against the NCATS CANVASS Library (AID 1347348); further: nearly all actives have a fitted effect of over 55% in size
Outline: as §2

[5] = Panc-1005 Cancer Cell Toxicity qHTS against the NCATS CANVASS Library (AID 1347349); further: nearly all actives have a fitted effect of over 60% in size
Outline: as §2

[6] = SW1088 Cancer Cell Toxicity qHTS against the NCATS CANVASS Library (AID 1347350); further: nearly all actives have a fitted effect of over 75% in size
Outline: as §2

[7] = U-118MG Cancer Cell Toxicity qHTS against the NCATS CANVASS Library (AID 1347351)
Outline: as §2

[8] = COV-362 Cancer Cell Toxicity qHTS against the NCATS CANVASS Library (AID 1347352)
Outline: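 qHTS cytotoxicity: compounds tested in 11 concentrations on 1000 seeded cells per well over 72 h; bortezomib served as control; signal from CellTiter-Glo luminescence.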

[9] = A2780 Cisplatin Sensitive Ovarian Cancer Cell Toxicity qHTS against the NCATS CANVASS Library (AID 1347353); conditions: A2780 ovarian cancer viability, ATPLite luminescence, 72 h; at 46.1 µM (top of the series); further: nearly all actives have a fitted effect of over 60% in size
Description: Natural products and their derivatives continue to be wellsprings of nascent therapeutic potential. However, many laboratories have limited resources for biological evaluation, leaving their previously isolated or synthesized compounds largely or completely untested. To address this issue, the Canvass library of natural products was assembled (https://tripod.nih.gov/canvass), in collaboration with academic and industry researchers, for quantitative high-throughput screening (qHTS) across a diverse set of cell-based and biochemical assays. The pure (>85% purity by liquid chromatography/mass spectrometry [LC/MS]) Canvass library of 346 natural products were submitted by 45 academic laboratories and companies around the world. We collected pure natural products to circumvent deconvolution and structure elucidation due to time and resource limitations. The library was formatted into 1536-well plates and evaluated in 50 qHTS (in an 11-pnt concentration series) bioassays with broad scope of disease-relevant mechanisms. The resulting data set from 50 different assays was then systematically analyzed to identify overall trends and specific natural products with interesting biological activities. […]
Cancer Cell Toxicity protocol 1. […] Luminescence signal was acquired via the ViewLux plate reader (PerkinElmer) using a clear filter, 2 second exposure and 2x binning settings.

[10] = UWB1.289-WTBRCA1 Cancer Cell Toxicity qHTS against the NCATS CANVASS Library (AID 1347354)
Description: as §1
Cancer Cell Toxicity COV-362, OV-KATE, OV-SAHO, UWB1.289, UWB1.289-WTBRCA1, HEK-293, HPAF-II, Panc-1005, SW1088, and U-118MG-screen protocol. […] Luminescence signal was acquired via the ViewLux plate reader (PerkinElmer) using a clear filter, 2 second exposure and 2x binning settings.

Measured: outcome

O=C(O)c1cc(O)c(O)c(O)c1
inactive: all assays above

O=c1cc(-c2ccccc2)oc2c(O)c(O)ccc12
inactive: [2]
